# In PubChem BioAssay AID602261 (Sanford-Burnham Center for Chemical Genomics, 2012):
# Values joined by “and” are separate entries in the source; they are usually repeats but may differ in a detail not shown here. Equal entries are not always repeated. About 2,400 (0.67%) of roughly 360,000 compounds were called active. The list comes from a sample in which actives are over-represented; it also holds similar structures and randomly drawn compounds. Unmarked numbers belong to inactive results.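 The calls were made as follows: active = compounds whose normalised, plate-corrected inhibition of enzyme fluorescence in the single-dose primary screen is 50% or more; inactive = the rest.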
# Biological target: Fatty acid synthase (Homo sapiens) (UniProt P49327)
# Sequence (P49327 whole entry, looked up): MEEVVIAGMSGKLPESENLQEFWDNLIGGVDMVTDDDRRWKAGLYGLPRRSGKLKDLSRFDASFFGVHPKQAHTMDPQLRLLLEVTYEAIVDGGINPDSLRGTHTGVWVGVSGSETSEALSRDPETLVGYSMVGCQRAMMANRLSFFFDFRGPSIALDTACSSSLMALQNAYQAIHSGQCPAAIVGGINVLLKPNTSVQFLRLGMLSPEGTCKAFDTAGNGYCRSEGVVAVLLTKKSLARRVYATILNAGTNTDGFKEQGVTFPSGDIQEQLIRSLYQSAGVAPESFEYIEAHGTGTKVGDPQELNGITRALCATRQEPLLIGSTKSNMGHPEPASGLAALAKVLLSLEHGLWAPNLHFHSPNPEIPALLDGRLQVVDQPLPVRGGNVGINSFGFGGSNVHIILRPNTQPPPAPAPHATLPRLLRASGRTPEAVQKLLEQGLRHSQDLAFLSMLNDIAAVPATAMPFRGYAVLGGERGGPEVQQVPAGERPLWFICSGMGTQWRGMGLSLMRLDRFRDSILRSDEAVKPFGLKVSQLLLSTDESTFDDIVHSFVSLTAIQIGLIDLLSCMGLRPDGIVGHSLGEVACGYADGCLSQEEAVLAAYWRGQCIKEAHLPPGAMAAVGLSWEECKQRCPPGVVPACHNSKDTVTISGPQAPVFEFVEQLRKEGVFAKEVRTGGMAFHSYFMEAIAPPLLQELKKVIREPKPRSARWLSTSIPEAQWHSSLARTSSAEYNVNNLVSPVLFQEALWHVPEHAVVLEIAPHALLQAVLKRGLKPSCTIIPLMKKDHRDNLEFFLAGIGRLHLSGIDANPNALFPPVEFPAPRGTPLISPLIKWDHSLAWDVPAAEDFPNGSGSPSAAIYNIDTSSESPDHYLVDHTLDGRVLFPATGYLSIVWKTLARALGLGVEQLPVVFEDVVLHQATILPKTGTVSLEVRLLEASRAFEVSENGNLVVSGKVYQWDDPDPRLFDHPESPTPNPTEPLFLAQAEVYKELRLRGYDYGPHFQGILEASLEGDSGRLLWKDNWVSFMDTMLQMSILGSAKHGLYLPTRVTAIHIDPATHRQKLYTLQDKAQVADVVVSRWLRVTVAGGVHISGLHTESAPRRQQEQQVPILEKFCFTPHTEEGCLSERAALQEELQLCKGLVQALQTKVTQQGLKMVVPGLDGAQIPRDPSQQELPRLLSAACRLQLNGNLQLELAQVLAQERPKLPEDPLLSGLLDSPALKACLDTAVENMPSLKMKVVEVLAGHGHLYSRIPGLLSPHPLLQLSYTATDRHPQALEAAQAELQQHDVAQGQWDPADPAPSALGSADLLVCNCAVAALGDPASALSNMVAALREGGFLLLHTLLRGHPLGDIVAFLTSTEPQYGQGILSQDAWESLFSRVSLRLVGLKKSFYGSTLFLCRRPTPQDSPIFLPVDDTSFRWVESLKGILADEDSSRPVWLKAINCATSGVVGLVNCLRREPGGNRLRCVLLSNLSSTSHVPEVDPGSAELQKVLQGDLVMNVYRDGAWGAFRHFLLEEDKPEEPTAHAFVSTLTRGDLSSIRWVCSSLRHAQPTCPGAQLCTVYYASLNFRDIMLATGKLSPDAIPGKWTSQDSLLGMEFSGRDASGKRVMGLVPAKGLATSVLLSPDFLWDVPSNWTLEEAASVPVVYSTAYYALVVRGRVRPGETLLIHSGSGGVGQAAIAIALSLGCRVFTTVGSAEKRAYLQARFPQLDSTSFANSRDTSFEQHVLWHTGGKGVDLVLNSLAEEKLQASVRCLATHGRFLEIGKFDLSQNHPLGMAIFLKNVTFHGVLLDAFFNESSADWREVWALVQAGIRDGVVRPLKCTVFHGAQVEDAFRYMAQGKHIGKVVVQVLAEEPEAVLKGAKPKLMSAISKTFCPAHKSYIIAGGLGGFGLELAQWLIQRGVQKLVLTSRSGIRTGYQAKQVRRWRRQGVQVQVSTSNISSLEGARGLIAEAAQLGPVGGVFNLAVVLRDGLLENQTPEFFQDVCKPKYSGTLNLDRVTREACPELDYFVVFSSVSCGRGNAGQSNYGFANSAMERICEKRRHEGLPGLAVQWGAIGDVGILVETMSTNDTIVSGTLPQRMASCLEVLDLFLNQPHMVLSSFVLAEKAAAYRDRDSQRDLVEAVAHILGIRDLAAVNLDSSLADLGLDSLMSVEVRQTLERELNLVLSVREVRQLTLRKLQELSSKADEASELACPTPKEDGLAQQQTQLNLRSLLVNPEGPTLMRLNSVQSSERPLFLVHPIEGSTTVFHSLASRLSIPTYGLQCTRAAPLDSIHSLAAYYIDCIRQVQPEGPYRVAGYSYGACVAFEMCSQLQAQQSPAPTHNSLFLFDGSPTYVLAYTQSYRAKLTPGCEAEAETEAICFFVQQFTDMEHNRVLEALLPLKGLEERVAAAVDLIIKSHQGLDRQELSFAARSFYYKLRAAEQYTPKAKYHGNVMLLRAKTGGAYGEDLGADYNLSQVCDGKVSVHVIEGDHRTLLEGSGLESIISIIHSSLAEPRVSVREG
# Assay: inhibition of human FAS-TE enzyme activity – biochemical, fluorescence intensity, uHTS, primary screen (AID 602261);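 also: 0% = DMSO with enzyme and 100% = substrate without enzyme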
# Details: recombinant FAS-TE, OMFH fluorogenic substrate, fluorescence endpoint; at 15 µM; hits give high values
row,SMILES,inhibition
1,COc1ccc(Cl)cc1NS(=O)(=O)c1cccc(C(=O)NCC2CCCO2)c1 (configuration not stated),-3.9%
2,O=C1OCCN1C(=O)[C@H]1[C@H](c2ccccc2)C(c2ccc(F)cc2)=NN1c1ccccc1,41.9%
3,CCOC(=O)/C(=N\Nc1cc(Cl)ccc1Cl)N1CCN(C)CC1,3.8%
4,COc1ccc(Nc2ncc(F)c(N3CCOCC3)n2)cc1,-0.3%
5,COc1ccc2nc(N3CCN(C(=O)c4ccc([N+](=O)[O-])o4)CC3)sc2c1,10.7%
6,Cc1cc(S(=O)(=O)N2CCOCC2)ccc1OCC(=O)N1CCOCC1,-2.5%
7,Cc1occc1C(=O)N/N=C/c1ccc(-c2cccc([N+](=O)[O-])c2)o1,20.7%
8,CCC(CC)COC(=O)C1=C(C)NC(=O)NC1c1ccc([N+](=O)[O-])cc1 (configuration not stated),71.6% (active)
9,Cc1ccc(S(=O)(=O)Nc2ccc(F)c(S(=O)(=O)N3CCOCC3)c2)cc1,-1%
10,O=S(=O)(c1cnccc1N1CCN(/N=C/c2ccc(Br)cc2)CC1)N1CCCCC1,31.4%
11,Cc1ccc(C)c(NC(=O)CSc2nc3c(oc4ccccc43)c(=O)n2-c2ccccc2)c1,62.3% (active)
12,CCOc1ccccc1NC(=O)C12CC3CC(C1)CC(c1ccc(C)cc1)(C3)C2,33.7%
13,Cc1nnsc1S(=O)(=O)Cc1ccccc1Cl,-6.8%
14,CCCN1Cc2cccc(C(=O)Nc3ccc(S(=O)(=O)N4CCCCCC4)cc3)c2C1=O,54.7% (active)
15,Cc1ccc2oc(=O)c3cnn(CC(=O)N4CCCCCC4)c3c2c1,0.5%
16,O=S1(=O)CC(N2CCC(Cc3ccccc3)CC2)CN1Cc1ccccc1 (configuration not stated),6.6%
17,C[C@H](NC(=O)c1nc[nH]c1C(=O)N[C@@H](C)C(=O)OC(C)(C)C)C(=O)OC(C)(C)C,-7%
18,Cc1cccc(N(CC(=O)N2CCCC2)S(C)(=O)=O)c1C,-4.4%
19,CCOc1ccc(CCNC(=O)COC(=O)c2ccc(F)c(S(=O)(=O)N3CCOCC3)c2)cc1OCC,-4.3%
20,Cc1ccccc1-n1c(C)cc(/C=N/NC(=O)c2ccc(CN3CCOCC3)cc2)c1C,-7.5%
21,CC(=O)Nc1ccc(N2C(=O)C3C4CC(=O)C(c5ccccc54)C3C2=O)cc1 (configuration not stated),-10%

row,SMILES,inhibition
1,CC(=O)c1nn(-c2cccc(Br)c2)cc1C(=O)c1cccc2ccccc12,27.7%
2,CC(C)(C)OC(=O)NCCCCCNC(=O)c1[nH]cnc1C(=O)Nc1nccs1,-15.7%
3,CCCCCCN1CCN(C2CN(Cc3cn(Cc4ccc(F)cc4)nn3)S(=O)(=O)C2)CC1 (configuration not stated),-7.8%
4,O=C(C[C@H]1C[C@H](C(=O)N2CCOCC2)[C@@]2(CCC3CCCC3)c3[nH]c4ccc(Cl)cc4c3CCN2C1=O)NCc1ccco1,88.8% (active)
5,Cc1noc(C)c1C(=O)NC(C)c1ccc2c(c1)OCO2 (configuration not stated),-5.5%
6,CC(C)CC(=O)c1c[nH]c(C(=O)NCc2ccccc2)c1,-3.6%
7,O=C(Nc1ccccc1Cl)/C(Cl)=C(\Cl)S(=O)c1ccccc1 (configuration not stated),73.7% (active)
8,CCOC(=O)c1nn(-c2cccc(C)c2)cc1C(=O)c1ccccc1,17.5%
9,COc1cc(/C=C/c2ccc(/C=C/c3cc(OC)c(OC)c(OC)c3)cc2)cc(OC)c1OC,8.2%
10,O=C(Nc1ccc(N2C(=O)c3cccc4cccc(c34)C2=O)cc1)c1ccc(N2CCCCC2)c([N+](=O)[O-])c1,56.4% (active)
11,O=C(c1cccc(F)c1)N1CCN(c2ccc([N+](=O)[O-])c(N3CCCCC3)c2)CC1,17.3%
12,CC1(C)O[C@@H]2[C@H](O1)[C@@H](COS(=O)(=O)O)O[C@H]2n1ccc(=O)[nH]c1=O,-13.4%
13,COc1ccc(-c2nc3cnccn3c2NC2CCCCC2)cc1-c1cccc(Cl)c1,32.3% and 25.3%
14,COc1ccc(C2=NN(C(=O)c3ccccc3C(=O)O)C(c3ccccc3O)C2)cc1 (configuration not stated),-6.4%
15,COc1ccc([N+](=O)[O-])cc1N(CC(O)CN(CC(C)C)CC(C)C)S(=O)(=O)c1ccc(C)cc1 (configuration not stated),32.7%
16,COc1ccccc1C(=O)OCC(=O)Nc1cccc(S(=O)(=O)NC2=NCCCCC2)c1,-6.9%
17,Cc1cccc(CN2CCN(Cc3cnn(-c4ccccc4F)c3)CC2CCO)n1 (configuration not stated),-8%
18,COC(=O)[C@]1(CC(C)C)N[C@H](c2ccc(SC3CCCCC3)cc2)[C@@H]2C(=O)N(C)C(=O)[C@@H]21,22.5%
19,Cc1cccc(C(=O)N2CCN(S(=O)(=O)N3CCCCC3)CC2)c1,-2.1%
20,CCCCOC(=O)CNc1nnc(SCC(=O)OCC)[nH]c1=O,50.2% (active)
21,Cc1ccc2c(c1)C(O)(CC(=O)c1cccc(-n3cccc3)c1)C(=O)N2 (configuration not stated),2.6%
